PubChem BioAssay (NCI)
About 83,000 compounds went through this panel and 20% of them were active in at least one assay; those are over-represented in the sample as a whole.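 Activity criterion: percent growth below 10, measured after cells in 96-well plates were exposed to a single compound concentration for 48 hours.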 A number with no mark means an inactive call. Calls of active or inactive are those of the source.

System: HL-60(TB) leukemia
Experiment: NCI-60 one-dose screen, 48 h (100 = growth as untreated, 0 = no growth, -100 = all killed)
Settings: 10 µM unless noted

Compound | growth
CCCCCCCCCCCCC1CCC(=O)O1 (configuration not stated) | 88.1%
Cc1cc2nc(CC(=O)c3ccccc3)c(=O)[nH]c2cc1C | 103%
Cc1cc(NCC(=O)Nc2ccc(-c3nc4ccccc4s3)cc2)no1 | 96.5%
O=C1c2ccc3c4c(ccc(c24)C(=O)N1CCCNCc1ccccc1Cl)C(=O)N(CCCNCc1ccccc1Cl)C3=O | -55.9% (active)
O=c1c2c3c(sc2n2c(-c4cn(-c5ccccc5)nc4-c4ccc(Cl)cc4)nnc2n1Cc1ccccc1)CCCC3 | 102%
CC1=C[C@H]2c3c(c(O)c(O)c4oc5cc(O)ccc5c(=O)c34)[C@H](c3cc(O)c(O)c4oc5cc(O)ccc5c(=O)c34)[C@H]2C(C)(C)C1 | 17.8%
CCN(CC)CCCC(C)Nc1cnc(C(=O)Nc2cc(C)cc3cccnc23)cn1 (configuration not stated) | 76.8%
O=C(NCCN1CCOCC1)OCc1nc2nc(Cl)nc(N3CCOCC3)c2[nH]1 | -54% (active)
NC1CCN(c2nc(Nc3cccc(C(F)(F)F)c3)c3c(=O)[nH]ccc3n2)CC1 | -61.2% (active)
CCC1NC(=O)c2cc(S(N)(=O)=O)c(Cl)cc2N1 (configuration not stated) | 120%
Cc1ccc(-c2cnc3sc4ccc(Cl)cc4n23)cc1 | 90.5%
CCCOC(=O)Nc1nc2ccc(SCC)cc2s1 | 76.4%
CN(C)CCN1C(=O)c2c(c3c4ccccc4n4c3c3c2c2ccccc2n3C2CC(O)C(O)C4(C)O2)C1=O (configuration not stated) | 32.5%
COC1NC(Cl)=C(C#N)C(C#N)(C#N)C1(C)C (configuration not stated) | 92.9%
Cc1ccc2c(c1)C(=O)/C(=C/c1ccc(OCC(=O)c3ccccc3)cc1)O2 | 69.9%
Cc1ccc2nc(NC(=O)CSc3nc(-c4ccccc4)c(C#N)c(=O)n3Cc3ccccc3)sc2c1 | 100%
Cc1ccc(OCCOCCOCCOCCOCCOc2ccc(C)n(O)c2=S)c(=S)n1O | -16.5% (active)
COc1cc2ncn3c(=O)c4c5c(sc4nc3c2cc1OC)CCCCC5 | 100%
O=C(Nc1cccc(N=Cc2c(O)ccc3ccccc23)c1)c1ccccc1 | 109%
CSCCCNC(=O)c1ccc2c(c1)/C(=C/c1[nH]c(C)cc1C)C(=O)N2 | 46.1%
COc1cc(Cl)cc(-c2nn(-c3cccc(NC(=O)Nc4ccc(Cl)c(Cl)c4)c3)cc2-c2ccncc2)c1 | -5.12% (active)

Compound | growth
CC1(C)CC(=O)C2=C(C1)Oc1nc(N)c(C#N)c(N)c1C2c1ccc(F)cc1 (configuration not stated) | 107%
CN1CCOCCOCCOc2ccccc2NC(=O)c2nc(cnc2N)-c2ccc(cc2)S1(=O)=O | -22.2% (active)
CC(=O)c1ccc2c(c1)CCN2 | 106%
CC1CN(CCCOC(=O)Nc2ccc(Cl)cc2)CCN1C(C)(C)C (configuration not stated) | 96.1%
COc1cccc(CNc2nnc(C)c(C)n2)c1O | 95.9%
CCC/C=C(\C)C(C)(C#N)C(=O)OCC (configuration not stated) | 103%
COc1ccc2[nH]cc(/C=C3/C(=O)Nc4ccc(Cl)cc43)c2c1 | 53.4%
FC(F)(F)c1cc(Nc2ccc3c(OCCCN4CCOCC4)cccc3n2)ccc1Cl | 63.3%
CN1CCC2(CC1)N=C(SCC(=O)Nc1cnc3ccccc3c1)C(c1ccc(Br)cc1)=N2 | -40.7% (active)
O=C(CNc1nc2ccccc2s1)Nc1ccc(-c2nc3ccccc3s2)cc1 | 99.1%
Clc1ccc(CCC(Cn2ccnc2)Sc2c(Cl)cccc2Cl)cc1 (configuration not stated) | 2.26% (active)
Cc1nn(C)c2ncnc(Nc3ccccc3Br)c12 | 94.3%
O=C(CN1CCCCCC1)Nc1nc2ccc(NCc3ccc(Cl)cc3)cc2s1 | 95.9%
COc1ccc(-c2cnc(SCC(=O)Nc3ccc(-c4nc5ccccc5s4)cc3)n2-c2ccc(OC)cc2)cc1 | 106%
COc1cc(C(=O)c2cc(C)c3[nH]c4ccc(O)cc4c3c2C)cc(OC)c1OC | -13.7% (active)
[2H]C([2H])([2H])Oc1c(F)cccc1/C=C/C(=O)/C=C(O)/C=C/c1cccc(F)c1OC([2H])([2H])[2H] | 88.5%
CC1(C)OC(=O)C(=Cc2cccc(Br)c2)C(=O)O1 | 83.4%
C=CC[C@]1(O)CC[C@H]2[C@@H]3CCc4cc(O)ccc4[C@H]3CC[C@@]21C | 75.1%
CCN(CC)/C([O-])=c1\cccc\c1=C1\N=C(c2ccccc2)N=C1[n+]1ccc(-c2ccccc2)cc1 | 92.2%
C#CCN(CCCOc1ccc(Cl)cc1Cl)CCCSC(=O)CCCCCN1/C(=C\C=C2/CCCC(/C=C/C3=[N+](CCCCCC(=O)[O-])c4ccccc4C3(C)C)=C2Cl)C(C)(C)c2ccccc21 | -44.2% (active)
Nc1ccc(S(=O)(=O)Nc2ccnn2-c2ccccc2)cc1 | 102%

Compound | growth
COC(=O)OC1C(O[C@H]2C[C@H]3[C@@H]4CC=C5C[C@@H](O)CC[C@]5(C)[C@H]4CC[C@]3(C)[C@H]2[C@H](C)C(=O)CCC(C)C)OCC(O)C1OC1OCC(O)C(O)C1OC(=O)c1ccc(OC)cc1 (some centres not stated) | -22.3% (active)
O=C1Nc2ccccc2/C1=C/c1cccs1 | 107%
Nc1cccc2cccc(O)c12 | 82.9%
Cc1cccc(/C=N/Nc2cc(C)c3cccc(C)c3n2)n1 | 83.1%
O=C(NCCCl)Nc1ncccc1OCc1ccccc1 | 90%
Nc1ccc2c(c1)Cc1cc(NC(=O)C(F)(F)F)ccc1-2 | 98.4%
COc1cccc(-c2nc3sccn3c2-c2ccnc(NCCCNS(=O)(=O)c3ccc(F)cc3)c2)c1 | -13.5% (active)
Cn1cnc([N+](=O)[O-])c1S(=O)(=O)Oc1ccc(Cl)cc1 | -35.2% (active)
COc1ccccc1N1CCCSC1=Nc1ccccc1 | 50.1%
CCOC(=O)c1c(Nc2nc3ccccc3s2)sc2c1CCC(=O)C2 | 58.7%
CC/C=C\C[C@@H](O)C/C=C1/C(=O)C=C[C@H]1C/C=C\CCCC(=O)OC | -15.6% (active)
CC(=O)OC[C@]12CC[C@H]3[C@@H](C[C@H]4O[C@]45CC=CC(=O)[C@]35C)[C@]1(O)CC[C@@]2(O)[C@@](C)(O)C1CC(C)=C(C)C(=O)O1 (some centres not stated) | -11.8% (active)
CC(=O)OCC1OC(n2cnc3c(=S)nc(N)[nH]c32)C(OC(C)=O)C1OC(C)=O (configuration not stated) | 81.2%
Cc1ccc(C(SCC(N)C(=O)O)(c2ccc(C)cc2)c2ccc(C)cc2)cc1 (configuration not stated) | -17% (active)
COc1cc(CSc2nc3ccc(Cl)cc3c(=O)n2-c2ccccc2)cc(OC)c1OC | 90.8%
COc1ccc(-c2nc(SCC(=O)c3ccc(Br)cc3)[nH]c(=O)c2C#N)cc1 | 91.5%
COc1cccc(-c2nc3sccn3c2-c2ccnc(NCCNC(=O)Nc3cccc(C(F)(F)F)c3)n2)c1 | 62.8%
C=C(CNCCc1ccc(O)cc1)[C@@H]1CC[C@]2(COC3CCCCO3)CC[C@]3(C)[C@H](CC[C@@H]4[C@@]5(C)CCC(NCCO)C(C)(C)[C@@H]5CC[C@]43C)[C@@H]12 (some centres not stated) | -59.5% (active)
Cc1cn(-c2cc(C(=O)Nc3cccc(-n4ccc5c(NC(=O)c6ccccc6)nccc54)c3)cc(C(F)(F)F)c2)cn1 | 3.73% (active)
O=C(Nc1ncc(Cc2ccc(Cl)cc2)s1)C1=NCCCCN1 | 97%
O=C1CCCCCCCCC(O)C(O)CCCC(c2cccs2)O1 (configuration not stated) | 77.9%

Compound | growth
CCCCCCCCCCCC[N+](C)(C)Cc1ccccc1 | -52.6% (active)
NS(=O)(=O)c1ccc(Nc2nc(O)c(/C=C3\C=Nc4ccccc43)s2)cc1 | 95.4%
O=C1c2c(c3c4cc(Br)ccc4[nH]c3c3ccc4ccccc4c23)C(=O)N1O | 116%
Nc1ncnc2c1N=C(c1ccc3c(c1)OCO3)CC(c1cccc(Nc3ccnc4cc(C(F)(F)F)ccc34)c1)N2 (configuration not stated) | 92.9%
O=c1[nH]c(O)c(/C=C2/C=Nc3ccccc32)[nH]1 | 35.4%
Cc1cc(=O)oc2cc(Oc3nc(-c4cccs4)cn4c(-c5cccs5)cnc34)ccc12 | 77.6%
Nc1ncc(-c2ccc3ncnc(N4CCc5ccc(Cl)cc54)c3c2)cc1C(F)(F)F | 22.9%
CSc1nc2c(c(=O)n1C)C1(C(=O)N(Cc3ccccc3)c3ccccc31)c1c(nc(SC)n(C)c1=O)N2 | 73.4%
CC(O)CN1CC(O)=C(c2nc3ccccc3s2)C1=N (configuration not stated) | 93.8%
C=C1C(=O)O[C@H]2[C@H]1CC/C(COC(=O)c1ccc(Cl)nc1)=C\CC[C@@]1(C)O[C@@H]21 | -55.1% (active)
COCCCN=C(N)c1ccc(NC(=O)c2ccc(C(=O)Nc3ccc(C(N)=NCCCOC)cc3)cc2)cc1 | 71.3%
COc1cccc(C(=O)Nc2cccc(NC(=O)c3ccccn3)c2)c1 | 87.8%
CC1=CC(=O)N(c2cccc3c(N4C(=O)C=C(C)C4=O)cccc23)C1=O | -1.53% (active)
Nc1cnc(C(=O)NNc2nc3cc(F)ccc3n3cccc23)cn1 | 12.1%
COc1cc2cc(CN3CCN(c4nccc(-c5ccc6ccccc6c5)n4)CC3)c(=O)[nH]c2cc1OC | 9.75% (active)
CCN1C(=O)N(CC)C2C1NN=c1s/c(=C\c3cccc(F)c3)c(=O)n12 (configuration not stated) | -16.9% (active)
N#CC1=C(N)Oc2nc[nH]c(=O)c2C1c1cccs1 (configuration not stated) | 98.8%
N#CSCC1CC(O)(c2ccccc2)C(c2ccccc2)C(c2ccc(Cl)cc2)O1 (configuration not stated) | -1.83% (active)
CN(C)c1ccc(C(=S)c2ccc(N(C)C)cc2)cc1 | 62.8%
